For some assays here: Potency and affinity values are given separately. The source made the active and inactive calls.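 The calls were made as follows, unless noted: active = hit in primary screen, with calcium signal over 5 SD above buffer well mean in both duplicates; inactive = the rest.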
Legend:
[1] = test system: TRPC4 beta (transient receptor potential cation channel C4), mouse; test: activators of mouse TRPC4 channel, confirmation, cell-based, Fluo4 calcium, HEK293 TRPC4beta/mu-opioid, duplicates, 10 µM (AID 2426;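 active = fluorescence ratio normalized to control raised more than 50% in primary screen plus both repeat runs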;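 as to activation: percent rise of integrated ratio over buffer wells lacking compound which define 0%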); details: Fluo4 calcium fluorescence, at 10 µM; active compounds read high
[2] = test system: transient receptor potential cation channel C4 beta (TRPC4), mouse; test: activators of mouse TRPC4 channel, confirmation, cell-based, second round, Fluo4, HEK293 TRPC4beta/mu-opioid, 1 µM (AID 2461;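 active = primary screen active and over 50% activation in each of two duplicate runs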;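 as to activation: 0% = wells without test compound as baseline of integrated fluorescence ratio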); details: Fluo4 calcium fluorescence, at 1 µM; active compounds read high
[3] = test system: TRPC4 (transient receptor potential cation channel C4 beta), mouse; test: positive allosteric modulators of mouse TRPC4, confirmation, cell-based, second round, Fluo-4, HEK293 TRPC4beta/mu-opioid, 1 µM (AID 2554;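 active = primary screen hit whose fluorescence ratio, in both repeats, exceeds the weak agonist control mean by 3 SD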); details: DAMGO EC20, Fluo-4 calcium flux, at 1 µM; active compounds read high
[4] = test system: TRPC4 beta (transient receptor potential cation channel C4), mouse; test: positive allosteric modulators of mouse TRPC4, confirmation, cell-based, Fluo-4, HEK293 TRPC4beta/mu-opioid (AID 2555;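 active = primary screen hit whose calcium fluorescence ratio, in both repeats, exceeds the weak agonist control mean by 3 SD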); details: DAMGO EC20, Fluo-4 calcium flux, at 10 µM; active compounds read high
[5] = biological target: Short transient receptor potential channel 4 (Mus musculus) (UniProt Q9QUQ5); test: inhibitors of mouse TRPC4 channel, confirmation, cell-based, Fluo4, HEK293 TRPC4beta/mu-opioid (AID 2636;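 active = calcium signal cut by more than 3 SD below the full-agonist control yet still positive, in both repeats and the earlier primary screen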); details: DAMGO, Fluo4 calcium flux, at 10 µM; active compounds read high
Chain of Short transient receptor potential channel 4 (Mus musculus) (Q9QUQ5 whole entry, looked up): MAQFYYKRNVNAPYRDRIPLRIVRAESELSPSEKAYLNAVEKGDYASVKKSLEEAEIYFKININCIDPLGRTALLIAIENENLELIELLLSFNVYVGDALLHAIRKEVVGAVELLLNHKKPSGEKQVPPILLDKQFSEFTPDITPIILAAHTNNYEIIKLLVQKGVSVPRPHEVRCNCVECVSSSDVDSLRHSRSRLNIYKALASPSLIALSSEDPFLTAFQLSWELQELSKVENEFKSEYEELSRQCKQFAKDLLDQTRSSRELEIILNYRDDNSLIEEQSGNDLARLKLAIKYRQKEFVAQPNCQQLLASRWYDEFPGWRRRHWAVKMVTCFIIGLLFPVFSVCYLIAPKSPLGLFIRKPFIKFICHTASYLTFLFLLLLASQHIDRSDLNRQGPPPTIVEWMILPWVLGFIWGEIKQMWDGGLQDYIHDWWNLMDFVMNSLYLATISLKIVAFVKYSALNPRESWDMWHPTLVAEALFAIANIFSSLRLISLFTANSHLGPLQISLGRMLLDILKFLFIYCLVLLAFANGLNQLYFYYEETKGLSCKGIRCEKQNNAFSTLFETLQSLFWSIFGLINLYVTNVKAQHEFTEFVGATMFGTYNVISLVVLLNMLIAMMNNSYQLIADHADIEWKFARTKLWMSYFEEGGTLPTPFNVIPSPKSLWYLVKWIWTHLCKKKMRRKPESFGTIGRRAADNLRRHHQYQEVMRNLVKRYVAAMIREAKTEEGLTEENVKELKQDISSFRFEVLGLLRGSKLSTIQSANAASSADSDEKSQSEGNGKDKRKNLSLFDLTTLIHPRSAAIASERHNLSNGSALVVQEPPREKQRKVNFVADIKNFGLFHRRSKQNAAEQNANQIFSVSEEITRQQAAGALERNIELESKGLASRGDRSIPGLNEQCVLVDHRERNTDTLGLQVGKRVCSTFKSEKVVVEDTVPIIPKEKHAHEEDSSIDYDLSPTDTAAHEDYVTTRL

[6] = biological target: Short transient receptor potential channel 4 (Mus musculus) (UniProt Q9QUQ5); test: inhibitors of mouse TRPC4 channel, confirmation, cell-based, second round, Fluo4, HEK293 TRPC4beta/mu-opioid, 1 µM (AID 2637;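 active = calcium signal ratio cut to more than 3 SD under the fully stimulated control mean yet still positive, in both repeats and the primary screen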); details: Fluo4 calcium flux, DAMGO, at 1 µM; active compounds read high
[7] = biological target: Short transient receptor potential channel 4 (Mus musculus) (UniProt Q9QUQ5); test: TRPC4 positive allosteric modulators, dose response, cell-based, HEK293 TRPC4/mu-opioid, Fluo-4 calcium, EC20 DAMGO (AID 434941;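 active = earlier screen potentiator hit that boosts the TRPC4 ion channel at some dose, with a dose response; inactive = no potentiation, no dose response, or not a prior hit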;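 also: calcium entry triggered by an EC20 dose of DAMGO at the co-expressed mu-opioid receptor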)
[8] = biological target: Short transient receptor potential channel 4 (Mus musculus) (UniProt Q9QUQ5); test: mouse TRPC4 channel inhibitors, dose response, cell-based, HEK293 TRPC4/mu-opioid, Fluo-4 calcium (AID 434942;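 active = primary screen inhibitor hit that blocks the TRPC4 channel at some tested dose, yielding a dose curve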)
[9] = biological target: Short transient receptor potential channel 6 (Mus musculus) (UniProt Q61143); test: inhibition of mouse TRPC6 channel, confirmation, selectivity assay for TRPC4 inhibitor project, cell-based, HEK293, membrane potential dye, duplicate (AID 434948;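 active = active in primary screen and both duplicates, each dropping signal beyond three positive-control SD with fluorescence still positive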); details: HEK293 TRPC6, membrane potential dye fluorescence, at 10 µM, stimulated with maximal-effect acetylcholine; active compounds read high
Chain of Short transient receptor potential channel 6 (Mus musculus) (Q61143 whole entry, looked up): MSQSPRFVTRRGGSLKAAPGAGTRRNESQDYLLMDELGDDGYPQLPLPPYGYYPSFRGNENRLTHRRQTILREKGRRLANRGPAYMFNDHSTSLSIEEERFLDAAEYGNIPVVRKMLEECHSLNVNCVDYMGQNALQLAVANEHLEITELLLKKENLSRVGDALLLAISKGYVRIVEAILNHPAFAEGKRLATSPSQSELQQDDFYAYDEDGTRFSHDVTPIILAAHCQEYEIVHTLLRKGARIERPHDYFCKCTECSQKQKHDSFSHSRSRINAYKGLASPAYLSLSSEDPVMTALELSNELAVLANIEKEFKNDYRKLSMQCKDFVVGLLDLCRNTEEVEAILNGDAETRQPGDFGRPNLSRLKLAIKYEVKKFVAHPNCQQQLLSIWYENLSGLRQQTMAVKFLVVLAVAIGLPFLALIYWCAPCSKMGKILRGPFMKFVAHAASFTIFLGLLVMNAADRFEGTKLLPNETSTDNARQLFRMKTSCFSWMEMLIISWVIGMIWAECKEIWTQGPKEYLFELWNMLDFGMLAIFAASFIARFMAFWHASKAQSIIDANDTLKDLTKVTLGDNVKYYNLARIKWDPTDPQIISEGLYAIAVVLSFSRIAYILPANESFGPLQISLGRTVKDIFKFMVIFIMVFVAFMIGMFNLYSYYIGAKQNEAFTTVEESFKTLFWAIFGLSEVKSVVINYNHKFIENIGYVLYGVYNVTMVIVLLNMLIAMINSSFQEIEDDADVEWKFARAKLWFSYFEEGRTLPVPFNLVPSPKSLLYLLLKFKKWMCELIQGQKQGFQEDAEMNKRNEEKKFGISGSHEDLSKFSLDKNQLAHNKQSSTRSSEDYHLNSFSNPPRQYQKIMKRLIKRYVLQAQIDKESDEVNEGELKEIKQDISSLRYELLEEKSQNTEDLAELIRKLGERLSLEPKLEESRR

[10] = biological target: Short transient receptor potential channel 6 (Mus musculus) (UniProt Q61143); test: activation of mouse TRPC6 channel, confirmation, selectivity assay for TRPC4 activator project, cell-based, HEK293, membrane potential dye, duplicate (AID 434950;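 active = membrane potential signal rise above negative control mean plus 3 SD in both duplicates, also active in the earlier TRPC4 screen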;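 as to activation: 0% = buffer only wells and 100% = acetylcholine maximal-effect wells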); details: HEK293 TRPC6, membrane potential fluorescence, at 10 µM; active compounds read high
[11] = biological target: Short transient receptor potential channel 6 (Mus musculus) (UniProt Q61143); test: TRPC6 potentiation by TRPC4 potentiator hits, confirmation, selectivity assay for TRPC4 potentiator project, HEK293 cells, membrane potential dye, duplicate (AID 434952;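 active = compound raising the membrane signal above positive-control mean plus 3 SD in both repeats, and a primary screen hit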); details: HEK293 TRPC6, membrane potential dye fluorescence, at 10 µM, maximal acetylcholine added after compound; active compounds read high
[12] = biological target: Short transient receptor potential channel 4 (Mus musculus) (UniProt Q9QUQ5); test: calcium flux activators in TRPC4/5HT1a cells, counter-screen for TRPC4 activator project, cell-based, second counter screen, HEK293 TRPC4/5HT1a, Fluo-4 (AID 434977;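 active = calcium signal rise above buffer-control mean plus 5 SD in both duplicates, and also a hit in the primary screen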;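 as to activation: plate controls were assay buffer for no effect and maximal serotonin response for full effect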); details: Fluo-4 calcium flux, at 10 µM; active compounds read high
[13] = calcium flux inhibitors in TRPC4/5HT1a cells, confirmation, counter-screen for TRPC4 inhibitor project, cell-based, second counter screen, HEK293 TRPC4/5HT1a, Fluo-4 (AID 434978;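 active = primary screen active whose calcium signal fell more than 3 SD beyond the full-serotonin control mean in both duplicate plates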;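 also: serotonin given first at submaximal then at maximal dose after compound preincubation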); details: Fluo-4 calcium flux, at 10 µM, serotonin added to trigger calcium flux; active compounds read high
[14] = test system: TRPC4 (mouse), co-expressed with 5HT1a in HEK293; test: calcium flux potentiators in TRPC4/5HT1a cells, confirmation, counter-screen for TRPC4 potentiator project, cell-based, second counter screen, HEK293 TRPC4/5HT1a, Fluo-4 (AID 434979;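 active = signal rise over 3 SD above mean of control wells given weak agonist, in both repeats and first screen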); details: Fluo-4 calcium flux, at 10 µM, serotonin added at its EC20 dose; active compounds read high
[15] = calcium flux activation in mu-opioid HEK293 cells, confirmation, counter-screen for TRPC4 activator project, cell-based, HEK293 mu-opioid receptor line (AID 449723); details: Fluo-4 calcium fluorescence, at 10 µM; active compounds read high;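 also: counter screen cells carry the mu-opioid receptor alone and lack TRPC4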
[16] = calcium flux enhancement in mu-opioid HEK293 cells, confirmation, counter-screen for TRPC4 allosteric potentiator project, cell-based, HEK293 mu-opioid receptor line (AID 449724;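 active = calcium signal rise more than 3 SD above the low-dose agonist control mean, in both duplicate plates and the primary screen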); details: Fluo-4 calcium flux, at 10 µM, compound added before EC20 DAMGO stimulus; active compounds read high

## c1ccc2c(c1)CCN(c1ncnc3c1[nH]c1ccccc13)C2
[1]
  outcome: inactive
[2]
  outcome: inactive
[3]
  outcome: inactive
[4]
  outcome: inactive
[5]
  outcome: inactive
[6]
  outcome: inactive
[7]
  outcome: inactive
[8]
  outcome: inactive
[9]
  outcome: inactive
[10]
  outcome: inactive
[11]
  outcome: inactive
[12]
  outcome: inactive
[13]
  outcome: inactive
[14]
  outcome: inactive
[15]
  outcome: inactive
[16]
  outcome: inactive

## NCCSc1c(-c2ccc(Cl)cc2)[nH]c2ccccc12
[1]
  activation: 116% (active)
[2]
  outcome: inactive
[3]
  outcome: inactive
[4]
  outcome: inactive
[5]
  outcome: inactive
[6]
  outcome: inactive
[7]
  outcome: inactive
[8]
  outcome: inactive
[9]
  outcome: inactive
[10]
  outcome: inactive
[11]
  outcome: inactive
[12]
  activation: 8.63% (active)
[13]
  outcome: inactive
[14]
  outcome: inactive
[15]
  activation: 19.5% (active)
[16]
  outcome: inactive

## CCN1CCN(c2c(S(=O)(=O)c3ccc(C)c(C)c3)cnc3ccc(F)cc23)CC1
[1]
  activation: 106% (active)
[2]
  outcome: inactive
[3]
  outcome: inactive
[4]
  outcome: inactive
[5]
  outcome: inactive
[6]
  outcome: inactive
[7]
  outcome: inactive
[8]
  outcome: inactive
[9]
  outcome: inactive
[10]
  activation: 50% (active)
[11]
  outcome: inactive
[12]
  outcome: inactive
[13]
  outcome: inactive
[14]
  outcome: inactive
[15]
  outcome: inactive
[16]
  outcome: inactive

## CN(C)C(CNC(=O)/C=C/c1cccc(Cl)c1)c1ccccc1 (stereo not drawn)
[1]
  activation: 148% (active)
[2]
  activation: 83% (active)
[3]
  outcome: inactive
[4]
  outcome: inactive
[5]
  outcome: inactive
[6]
  outcome: inactive
[7]
  outcome: inactive
[8]
  outcome: inactive
[9]
  outcome: inactive
[10]
  activation: 49% (active)
[11]
  outcome: inactive
[12]
  outcome: inactive
[13]
  outcome: inactive
[14]
  outcome: inactive
[15]
  outcome: inactive
[16]
  outcome: inactive

## COc1ccc(CCN(C)CCC(=O)Nc2c(C)cc(C)cc2C)cc1OC
[1]
  outcome: inactive
[2]
  outcome: inactive
[3]
  outcome: inactive
[4]
  outcome: inactive
[5]
  outcome: inactive
[6]
  outcome: inactive
[7]
  outcome: inactive
[8]
  outcome: inactive
[9]
  outcome: inactive
[10]
  activation: 48.5% (active)
[11]
  outcome: inactive
[12]
  activation: 58.1% (active)
[13]
  outcome: inactive
[14]
  outcome: inactive
[15]
  outcome: inactive
[16]
  outcome: inactive

## CN(C)CCCN(C(=O)c1ccc(S(=O)(=O)N(C)Cc2ccccc2)cc1)c1nc2cc3c(cc2s1)OCO3
[1]
  outcome: inactive
[2]
  outcome: inactive
[3]
  outcome: inactive
[4]
  outcome: inactive
[5]
  outcome: inactive
[6]
  outcome: inactive
[7]
  outcome: inactive
[8]
  outcome: inactive
[9]
  outcome: inactive
[10]
  outcome: inactive
[11]
  outcome: inactive
[12]
  outcome: inactive
[13]
  outcome: inactive
[14]
  outcome: inactive
[15]
  outcome: inactive
[16]
  outcome: inactive

## Cc1cc(C)c(C)c(OCCCN(C)C)c1
[1]
  activation: 152% (active)
[2]
  activation: 95% (active)
[3]
  outcome: inactive
[4]
  outcome: inactive
[5]
  outcome: inactive
[6]
  outcome: inactive
[7]
  outcome: inactive
[8]
  outcome: inactive
[9]
  outcome: inactive
[10]
  activation: 67.5% (active)
[11]
  outcome: inactive
[12]
  activation: 47.6% (active)
[13]
  outcome: inactive
[14]
  potentiation: 15.7% (active)
[15]
  outcome: inactive
[16]
  outcome: inactive

## CCN1C(=O)c2cccc3c(S(=O)(=O)Nc4ccccc4OC)ccc1c23
[1]
  outcome: inactive
[2]
  outcome: inactive
[3]
  outcome: inactive
[4]
  outcome: inactive
[5]
  outcome: inactive
[6]
  outcome: inactive
[7]
  outcome: inactive
[8]
  outcome: inactive
[9]
  outcome: inactive
[10]
  outcome: inactive
[11]
  outcome: inactive
[12]
  outcome: inactive
[13]
  outcome: inactive
[14]
  outcome: inactive
[15]
  outcome: inactive
[16]
  outcome: inactive
